# Where “and” joins values, the source holds several entries; their conditions need not be identical. Equal entries are not always repeated. Records with an inconclusive call do not appear. A call without a number means that no potency is given here. A number with no mark means an inactive call. Calls of active or inactive are those of the source. Calls come from the whole dose curve; as a rule, active = well fitted curve in the direction sought with a large enough effect; inconclusive = small, poorly fitted or top-dose-only effect, or another doubt; inactive = no such curve, though single readings can be large; an effect the other way counts as inactive or inconclusive.
# Legend:
# [1] = qHTS of pediatric cancer cell lines to identify multiple opportunities for drug repurposing: Primary screen for TC32 cells (AID 1347089); note: nearly all actives have a fitted effect of over 60% in size
# Outline: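 qHTS, TC32, 48 h drug treatment, CellTiter-Glo luminescence as a proxy for metabolically active cells; primary top concentration 46 µM (MIPE 11-pt, NPC 8-pt); confirmatory 11-pt.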
# [2] = qHTS of pediatric cancer cell lines to identify multiple opportunities for drug repurposing: Primary screen for DAOY cells (AID 1347090); note: nearly all actives have a fitted effect of over 55% in size
# Outline: (§1)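 Cell viability, CellTiter-Glo luminescence; 500-1,000 cells/well, 8- or 11-point titration, 48 h compound exposure at 37 degrees C, 5% CO2. Controls: DMSO neutral, bortezomib 2.3 µM final as positive.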
# [3] = qHTS of pediatric cancer cell lines to identify multiple opportunities for drug repurposing: Primary screen for SJ-GBM2 cells (AID 1347091)
# Outline: as §1
# [4] = qHTS of pediatric cancer cell lines to identify multiple opportunities for drug repurposing: Primary screen for A673 cells (AID 1347092); note: nearly all actives have a fitted effect of over 45% in size
# Outline: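 Luminescence from CellTiter-Glo, taken after 15 min at room temperature, served as the proxy for metabolically active cells following 48 h treatment. Both potency and efficacy were taken from curves fitted to the titration data.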
# [5] = qHTS of pediatric cancer cell lines to identify multiple opportunities for drug repurposing: Primary screen for SK-N-MC cells (AID 1347093)
# Outline: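 Metabolically active cells were quantified by ATP-dependent luminescence (CellTiter-Glo, 15 min at room temperature) following 48 h treatment. Cells had been plated at 500-1,000 per well and settled for 5 h beforehand.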
# [6] = qHTS of pediatric cancer cell lines to identify multiple opportunities for drug repurposing: Primary screen for NB-EBc1 cells (AID 1347095)
# Outline: (§2)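 Quantitative HTS format: each compound titrated (MIPE 11 points from 0.78 nM, NPC 8 points from 0.59 nM) onto cells plated 5 hours earlier. After 48 h at 37 degrees C, CellTiter-Glo luminescence was recorded.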
# [7] = qHTS of pediatric cancer cell lines to identify multiple opportunities for drug repurposing: Primary screen for U-2 OS cells (AID 1347096); note: nearly all actives have a fitted effect of over 50% in size
# Outline: (§3)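 Cells (500-1,000/well) rested 5 h, then received compounds for 48 h; metabolically active cells were measured by CellTiter-Glo luminescence. Final concentrations spanned up to 46 µM (MIPE, 11-point) or 0.59 nM-46 µM (NPC, 8-point) in primary screens, 11-point in follow-ups.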
# [8] = qHTS of pediatric cancer cell lines to identify multiple opportunities for drug repurposing: Primary screen for Saos-2 cells (AID 1347097); note: nearly all actives have a fitted effect of over 40% in size
# Outline: as §2
# [9] = qHTS of pediatric cancer cell lines to identify multiple opportunities for drug repurposing: Primary screen for BT-37 cells (AID 1347094)
# Outline: as §2
# [10] = qHTS of pediatric cancer cell lines to identify multiple opportunities for drug repurposing: Primary screen for SK-N-SH cells (AID 1347098); note: nearly all actives have a fitted effect of over 65% in size
# Outline: as §3
# Potency is the fitted concentration of half-maximal effect.
Structure (SMILES),Potency [1],Potency [2],Potency [3],Potency [4],Potency [5],Potency [6],Potency [7],Potency [8],Potency [9],Potency [10]
CN(C)CCc1ccc(O)cc1,inactive,inactive,inactive,inactive,inactive,inactive,inactive,inactive,–,–
Clc1ccc(CCC(Cn2ccnc2)Sc2c(Cl)cccc2Cl)cc1 (stereo not drawn),inactive,inactive,inactive,23.5 µM (active),23.5 µM (active),21.1 µM (active),–,–,–,–
FC(F)(F)c1cccc(C2=CCN(CCc3ccc4ccccc4c3)CC2)c1,inactive,inactive,inactive,inactive,inactive,inactive,inactive,inactive,–,–
OCCOc1ccccc1,inactive,inactive,inactive,inactive,inactive,inactive,inactive,inactive,inactive,–
N[C@@H](Cc1ccc(Oc2cc(I)c(O)c(I)c2)c(I)c1)C(=O)O,inactive,inactive,inactive,inactive,inactive,inactive,inactive,inactive,inactive,inactive
CCN(CC)CCOC(=O)C(O)(c1ccccc1)c1ccccc1,inactive,inactive,inactive,inactive,inactive,inactive,inactive,inactive,–,–
CC[C@@H](CO)NC(=O)[C@@H]1C=C2c3cccc4[nH]cc(c34)C[C@H]2N(C)C1,inactive,inactive,inactive,inactive,inactive,inactive,inactive,inactive,–,–
N[C@@H](Cc1ccc(N(CCCl)CCCl)cc1)C(=O)O,20.8 µM (active),16.8 µM (active) and 18.7 µM (active),2.64 µM (active),6.68 µM (active) and 5.9 µM (active),2.99 µM (active) and 2.35 µM (active),3.76 µM (active) and 235 nM (active),inactive,26.6 µM (active) and 16.6 µM (active),15.5 µM (active) and 15.3 µM (active),–
Cc1cccc(C)c1NC1=NCCCS1,inactive,inactive,inactive,inactive,inactive,inactive,inactive,inactive,inactive,inactive
CC(=O)Nc1cc([As](=O)(O)O)ccc1O,inactive,inactive,inactive,inactive,inactive,inactive,inactive,inactive,inactive,–
NP(N)(=O)NC(=O)c1ccc(F)cc1,inactive,inactive,inactive,inactive,inactive,inactive,inactive,inactive,inactive,–
N[C@@H]1C[C@H]1c1ccccc1,inactive,inactive,inactive,inactive,inactive,inactive,inactive,–,inactive,–
Clc1cccc(N2CCNCC2)c1,inactive,inactive,inactive,inactive,inactive,inactive,inactive,inactive,–,inactive
NN=C(N)N,inactive,inactive,inactive,inactive,inactive,inactive,inactive,inactive,inactive,inactive
C=C1CC[C@@]2(O)[C@H]3Cc4ccc(O)c5c4[C@@]2(CCN3CC2CC2)[C@H]1O5,inactive,inactive,inactive,inactive,inactive,inactive,inactive,inactive,inactive,–
CC(=O)[C@H]1CC[C@H]2[C@@H]3CC[C@H]4C[C@](C)(O)CC[C@]4(C)[C@H]3CC[C@]12C,inactive,inactive,inactive,inactive,inactive,inactive,inactive,inactive,inactive,inactive
CC(C)(C)NCC(O)c1cc(Cl)c(N)c(Cl)c1 (stereo not drawn),inactive,inactive,inactive,inactive,inactive,inactive,inactive,inactive,inactive,inactive
COC1(CS(=O)c2ccccc2)CCN(CCc2c[nH]c3ccc(F)cc23)CC1 (stereo not drawn),inactive,inactive,inactive,inactive,inactive,inactive,inactive,inactive,–,–
CC(=O)[C@H]1CC[C@H]2[C@@H]3CC[C@H]4C[C@H](O)CC[C@]4(C)[C@H]3C(=O)C[C@]12C,inactive,inactive,inactive,inactive,inactive,inactive,inactive,inactive,inactive,–
CCCN1CCC[C@@H]2Cc3nc(N)ncc3C[C@H]21,inactive,inactive,inactive,inactive,inactive,inactive,inactive,–,inactive,inactive
NCCc1cc(O)c(O)cc1O,inactive,inactive,inactive,inactive,inactive,inactive,inactive,inactive,inactive,–

Structure (SMILES),Potency [1],Potency [2],Potency [3],Potency [4],Potency [5],Potency [6],Potency [7],Potency [8],Potency [9],Potency [10]
Fc1ccc(C(OCCN2CCN(CCCc3ccccc3)CC2)c2ccc(F)cc2)cc1,13.1 µM (active),23.5 µM (active),20.9 µM (active) and 16.8 µM (active),14.8 µM (active),9.35 µM (active) and 10.6 µM (active),23.7 µM (active),23.5 µM (active),14.8 µM (active) and 15 µM (active),21.7 µM (active) and 24.6 µM (active),–
CN(C)CCN(C)CCc1ccc(Cl)c(Cl)c1,inactive,inactive,inactive,inactive,14.8 µM (active),inactive,inactive,inactive,–,–
Oc1cc(Cl)ccc1Oc1ccc(Cl)cc1Cl,inactive,49.5 µM (active),4.42 µM (active),39.4 µM (active),27.9 µM (active),4.95 µM (active),inactive,24.8 µM (active) and 26.6 µM (active),–,11.4 µM (active) and 27.3 µM (active)
CC1NCCOC1c1ccccc1 (stereo not drawn),inactive,inactive,inactive,inactive,inactive,inactive,inactive,inactive,inactive,inactive
O=C(O)c1ccc2[nH]cc(CCCCN3CC=C(c4ccccc4)CC3)c2c1,inactive,inactive,inactive,inactive,inactive,–,inactive,–,inactive,–
O=C1NCN(c2ccccc2)C12CCN(CC1COc3ccccc3O1)CC2 (stereo not drawn),inactive,inactive,inactive,inactive,inactive,inactive,inactive,–,inactive,inactive
CC[N+]1(C)CCCC(OC(=O)C(O)(c2ccccc2)c2ccccc2)C1 (stereo not drawn),inactive,inactive,inactive,inactive,inactive,inactive,inactive,inactive,inactive,–
COc1ccc(C(=O)c2c(C)n(CCN3CCOCC3)c3ccccc23)cc1,inactive,inactive,inactive,inactive,inactive,inactive,inactive,inactive,inactive,–
CC1OC(C)OC(C)O1 (stereo not drawn),inactive,inactive,inactive,inactive,inactive,inactive,inactive,inactive,–,inactive
C=CCN1CC[C@]23c4c5ccc(O)c4O[C@H]2C(=O)CC[C@@]3(O)[C@H]1C5,inactive,inactive,inactive,inactive,inactive,inactive,inactive,inactive,inactive,–
Oc1ccccc1-c1ccccc1,inactive,inactive,inactive,inactive,inactive,inactive,inactive,–,inactive,inactive
c1ccc(C2CC2)c(OCC2=NCCN2)c1,inactive,inactive,inactive,inactive,inactive,inactive,inactive,–,–,–
CCN(C(C)=O)c1cccc(-c2ccnc3c(C#N)cnn23)c1,inactive,inactive,inactive,inactive,inactive,inactive,inactive,inactive,inactive,inactive
Cc1ccc(-c2nc3ccc(C)cn3c2CC(=O)N(C)C)cc1,inactive,inactive,inactive,inactive,inactive,inactive,inactive,inactive,inactive,inactive
CNC(=O)c1ccc(N2C(=S)N(c3ccc(C#N)c(C(F)(F)F)c3)C(=O)C23CCC3)cc1F,inactive,3.72 µM (active),inactive,18.7 µM (active),5.9 µM (active),–,–,inactive,inactive,–
CNCC(O)c1ccc(O)cc1 (stereo not drawn),inactive,inactive,inactive,inactive,inactive,inactive,inactive,inactive,–,inactive
CCC(COC(=O)c1cc(OC)c(OC)c(OC)c1)(c1ccccc1)N(C)C (stereo not drawn),inactive,inactive,–,inactive,inactive,inactive,inactive,inactive,inactive,–
C#CCN(C)[C@H](C)Cc1ccccc1,inactive,inactive,inactive,inactive,inactive,inactive,inactive,inactive,–,inactive
CCCC(C)(COC(N)=O)COC(=O)NC(C)C (stereo not drawn),inactive,inactive,–,inactive,inactive,inactive,inactive,inactive,inactive,inactive
C[C@]12CCC(=O)C(O)=C1CC[C@@H]1[C@@H]2CC[C@]2(C)C(=O)CC[C@@H]12,inactive,inactive,–,inactive,inactive,inactive,inactive,inactive,–,–
